The entries come from a sample that favours hits as a whole.
HT1080-NT tox: kills 2HG-producing HT-1080-NT fibrosarcoma cells; Potency, µM (series often up to 46.1 µM), inactives show at the top dose activity, negative = less viability, actives largely listed as cytotoxic; HT-1080-NT fibrosarcoma viability, CellTiter-Glo ATP luminescence, 48 h; 360,000 tested, 1.6% active;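 also: NT is the 2HG producing partner of a matched IDH1 knockdown line; potency is read from the fitted curve at half-maximal effect; 0% = DMSO-treated cells and -100% = media-only wells without cells; nearly all actives have a fitted effect of over 55% in size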
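Luminescent CellTiter-Glo readout after 48 hours of compound exposure at 37 degrees C defined viability of HT-1080-NT cells. Activity was normalized to DMSO wells and cell-free media wells; concentration-response curves were fitted and assigned curve classes.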
HT1080 IDH1KD tx: kills HT-1080 cells with IDH1 knockdown. 360,000 tested, 2% active. Potency, µM (series often up to 46.1 µM), inactives show top-dose activity, negative = toxicity, actives largely listed as cytotoxic. AID 686971. HT-1080 IDH1 knockdown viability, ATP luminescence, 48 h;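 also: potency is read from the fitted curve at half-maximal effect; 0% = DMSO wells and -100% = cell-free medium wells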
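Assay cells: HT-1080 with IDH1 knockdown, 750 per well, RPMI/5% FBS. Exposure: 48 h at 37 °C following 2 h pre-incubation. Read: CellTiter-Glo luminescence; fitted concentration-response, curve class assigned.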
DT40 TDP1 no CPT: qHTS for Inhibitors of human tyrosyl-DNA phosphodiesterase 1 (TDP1): qHTS in cells in absence of CPT. DT40 Tdp1-/- hTDP1 cells, no CPT, ATP luminescence, 48 h. Potency, µM (highest dose often 46.2 µM), for inactives: at the highest dose activity change, negative = growth inhibition, hits mostly inhibitors. 420,000 tested, 15% active; also: potency is read from the fitted curve at half-maximal effect; nearly all actives have a fitted effect of over 55% in size
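A cellular qHTS used chicken DT40 cells lacking endogenous Tdp1 but carrying stably transfected human TDP1. Compounds were applied without camptothecin, and cell growth kinetics were judged by ATP-dependent luminescence after ≥48 hr.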
TDP1 cell CPT: growth inhibition of DT40 Tdp1-/-;hTDP1 cells with camptothecin (screen for TDP1 inhibitors). chicken DT40 Tdp1-/-;hTDP1 cells + 20 nM CPT, ATP luminescence, 48 h. Potency, µM (doses to about 46.2 µM), inactives show at the top dose activity change, negative = growth inhibition, hits mostly inhibitors. 420,000 tested, 12% active. AID 686979; also: potency is read from the fitted curve at half-maximal effect; nearly all actives have a fitted effect of over 55% in size
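Chicken DT40 Tdp1-/- cells stably complemented with human TDP1 were seeded at 400 cells/well in medium containing 20 nM camptothecin, exposed to pin-transferred compounds, and grown at 37 °C for at least 48 hr. Viability was read as ATP luminescence.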
IL1B secr inh: inhibitors of inflammasome signaling (IL-1 beta secretion). THP-1 LPS/ATP IL-1B secretion, AlphaLISA, 16 h; stronger effect = lower value. activity change, % at 57.5 µM. 360,000 tested, 4.7% active; in the data active = activity change below about -50%; inconclusive = mostly about -30% to -49%
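Secreted IL-1B measured by AlphaLISA bead assay after 16 h compound exposure of THP-1 cells; compounds (final up to 57.5 uM) added 1 h before LPS (250 ng/mL) and ATP (1.25 mM) stimulation; lower signal means less secretion.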
ALOX12 inh: inhibitors of human 12S-lipoxygenase ALOX12. AID 1671190. 580,000 tested, 1.1% active. purified 12hLO, xylenol orange hydroperoxide absorbance. Potency, µM (doses to about 108 µM), inactives show at the top dose activity change, negative = inhibition, actives largely listed as inhibitors; also: potency is read from the fitted curve at half-maximal effect
Target sequence (P18054 whole entry, looked up): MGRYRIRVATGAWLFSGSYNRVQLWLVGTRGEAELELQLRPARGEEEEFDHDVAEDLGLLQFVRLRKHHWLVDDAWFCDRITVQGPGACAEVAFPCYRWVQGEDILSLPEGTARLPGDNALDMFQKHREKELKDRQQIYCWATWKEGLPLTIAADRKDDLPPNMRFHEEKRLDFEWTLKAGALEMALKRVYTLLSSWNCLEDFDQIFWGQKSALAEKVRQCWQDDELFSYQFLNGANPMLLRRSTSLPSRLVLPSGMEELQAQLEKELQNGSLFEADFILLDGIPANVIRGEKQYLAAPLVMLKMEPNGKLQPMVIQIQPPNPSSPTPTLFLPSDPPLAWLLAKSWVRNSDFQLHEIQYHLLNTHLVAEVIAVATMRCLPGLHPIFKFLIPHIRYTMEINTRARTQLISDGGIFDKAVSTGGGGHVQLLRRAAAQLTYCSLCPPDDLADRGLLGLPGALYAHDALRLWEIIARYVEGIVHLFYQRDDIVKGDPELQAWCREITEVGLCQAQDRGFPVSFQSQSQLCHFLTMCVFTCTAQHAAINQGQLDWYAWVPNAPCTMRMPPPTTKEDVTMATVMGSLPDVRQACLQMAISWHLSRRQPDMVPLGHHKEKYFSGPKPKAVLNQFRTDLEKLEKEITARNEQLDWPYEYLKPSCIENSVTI
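Hydroperoxide product was detected by ferrous iron/xylenol orange as the 573 to 405 nm absorbance ratio. Arachidonic acid at 40 uM (final) was turned over for 30 min at room temperature by 150 nM human 12hLO, pH 7.0 Hepes buffer, after 15 min compound preincubation.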
Numbers without * were called inactive; [ ] = dose if it differs, or a comment. Unless noted, calls follow the shape of the dose curve; as a rule, active = well fitted curve in the direction sought with a large enough effect; inconclusive = small, poorly fitted or top-dose-only effect, or another doubt; inactive = no such curve, though single readings can be large; an effect the other way counts as inactive or inconclusive. Unless noted, % is scaled to controls: 0 for no effect and ±100 for the full control effect.

What do the screens show for `CCc1cccc(C)c1NC(=O)Cn1nnc(-c2nc(-c3ccccc3F)no2)c1N`?
DT40 TDP1 no CPT: -12%; TDP1 cell CPT: 8%; ALOX12 inh: -8%

What do the screens show for `Cc1ccn2c(NC3CCCC3)c(-c3ccncc3)nc2c1`?
HT1080-NT tox: 9%; HT1080 IDH1KD tx: 6%; DT40 TDP1 no CPT: inconclusive; TDP1 cell CPT: inconclusive; IL1B secr inh: -11; ALOX12 inh: -8%

What do the screens show for `Cc1cc(NC(=O)c2ccco2)cc(-c2nc3cc(Cl)ccc3o2)c1O`?
DT40 TDP1 no CPT: 12µM*; TDP1 cell CPT: 18µM*; ALOX12 inh: -8%

Results for COc1ccc(C2CC(=O)Oc3c(C(CCN4CCCC(C)C4)c4ccc(N(C)C)cc4)c(OC)cc(OC)c32)cc1 (stereo unspecified) ?
HT1080-NT tox: 9%; HT1080 IDH1KD tx: -1%; DT40 TDP1 no CPT: inconclusive; TDP1 cell CPT: inconclusive; IL1B secr inh: -11; ALOX12 inh: -2%

What do the screens show for `COc1ccc(C2CC(C)(c3ccc(OC)cc3OC)Nc3ccccc3N2)c(OC)c1` (stereo unspecified)?
HT1080-NT tox: -2%; HT1080 IDH1KD tx: -1%; DT40 TDP1 no CPT: 6%; TDP1 cell CPT: 1%; IL1B secr inh: 0; ALOX12 inh: -1%

Results for Cc1nc(-c2ccccc2)n(Cc2ccc(F)c(F)c2)c(=O)c1CCO ?
ALOX12 inh: 10%

What do the screens show for `COCCNc1cc(C)nc2c(-c3ccccc3OC)c(C)nn12`?
HT1080-NT tox: 14%; HT1080 IDH1KD tx: -1%; DT40 TDP1 no CPT: -11%; TDP1 cell CPT: -4%; IL1B secr inh: 29; ALOX12 inh: 23%

Results for Oc1ccc(N2CCN(c3nnnn3-c3ccccc3)CC2)cc1 ?
HT1080-NT tox: -11%; HT1080 IDH1KD tx: -19%; DT40 TDP1 no CPT: 21µM*; TDP1 cell CPT: inconclusive; IL1B secr inh: 3; ALOX12 inh: inconclusive

How did CC(=O)Nc1cccc(OC(=O)C23CC4CC(CC(C4)C2)C3)c1 do in these assays?
ALOX12 inh: -10%

Results for Clc1ccc(-c2cnc3n2C[C@H](CNCc2ccc4c(c2)OCO4)OC3)cc1 ?
ALOX12 inh: 40µM*

How did Cc1cccc(C)c1NC(=O)CN(C)CCc1ccccc1 do in these assays?
HT1080-NT tox: 5%; HT1080 IDH1KD tx: -1%; DT40 TDP1 no CPT: inconclusive; TDP1 cell CPT: inconclusive; IL1B secr inh: 28; ALOX12 inh: -6%

What do the screens show for `CCCCN1C(=O)c2[nH]nc(-c3ccccc3O)c2C1c1ccc(C(C)(C)C)cc1` (stereo unspecified)?
DT40 TDP1 no CPT: 13µM*; TDP1 cell CPT: 21µM*; ALOX12 inh: -8%

Results for COc1ccc(CN(C)C(=O)C2(C)CCOCC2)cc1 ?
ALOX12 inh: 1%[12.5 µM]

Results for COc1cccc(-c2cc(N3C(=O)Nc4ccccc4N3O)n[nH]2)c1 ?
HT1080-NT tox: 11%; HT1080 IDH1KD tx: 10%; DT40 TDP1 no CPT: 4%; TDP1 cell CPT: -23%; IL1B secr inh: 14; ALOX12 inh: inconclusive

What do the screens show for `COC(=O)c1[nH]c2cc(C)ccc2c1NC(=O)CN1CCc2cc(OC)c(OC)cc2C1`?
HT1080-NT tox: -26%; HT1080 IDH1KD tx: inconclusive; DT40 TDP1 no CPT: inconclusive; TDP1 cell CPT: inconclusive; IL1B secr inh: inconclusive

Results for COc1ccc([C@H]2/C=C\CN(C(=O)C3CCCC3)[C@@H](C)C(=O)N2Cc2ccc(F)cc2)cc1 ?
HT1080-NT tox: -19%; HT1080 IDH1KD tx: -25%; DT40 TDP1 no CPT: 7.3µM*; TDP1 cell CPT: 13µM*; IL1B secr inh: 22; ALOX12 inh: -30%

What do the screens show for `CN1CCOc2cc(S(=O)(=O)N3CCN(c4nc(-c5cccs5)nc5ccccc45)CC3)ccc21`?
HT1080-NT tox: 15%; HT1080 IDH1KD tx: 3%; DT40 TDP1 no CPT: inconclusive; TDP1 cell CPT: 5%

What do the screens show for `CCn1nc(NC(=O)c2ccncc2)c2cc3ccc(C)cc3nc21`?
HT1080-NT tox: -27%; HT1080 IDH1KD tx: inconclusive; DT40 TDP1 no CPT: -15%; TDP1 cell CPT: -21%; IL1B secr inh: -28; ALOX12 inh: -14%

How did Cc1ccc(S(=O)(=O)N(C)CC(=O)N(C)CCOc2ccccc2)cc1 do in these assays?
HT1080-NT tox: 1%; HT1080 IDH1KD tx: -1%; DT40 TDP1 no CPT: inconclusive; TDP1 cell CPT: inconclusive; IL1B secr inh: -6; ALOX12 inh: 8%

Results for Cc1cc(CNC(=O)Cn2c(=O)c3c(ncn3C)n(C)c2=O)ccc1F ?
ALOX12 inh: 27%

What do the screens show for `CCOC(=O)c1c(Nc2ccc(C)cc2)nnc(-c2ccccc2)c1-c1ccccc1`?
DT40 TDP1 no CPT: 18µM*; TDP1 cell CPT: inconclusive; ALOX12 inh: -19%

Results for COc1ccc(NC(=O)c2cc3c(n2C)CCN(Cc2ccc(F)cc2)C3)cc1 ?
ALOX12 inh: 18µM*

What do the screens show for `O=C1NC(c2ccc3c(c2)OCO3)Nc2ccccc21` (stereo unspecified)?
HT1080-NT tox: inconclusive; HT1080 IDH1KD tx: 5%[9.24 µM]; DT40 TDP1 no CPT: 16µM*; TDP1 cell CPT: 23µM*; IL1B secr inh: 41; ALOX12 inh: 0%

What do the screens show for `CC(C)(C)C(=O)N1CCN(c2ccc([N+](=O)[O-])c(NCc3cccnc3)c2)CC1`?
HT1080-NT tox: -12%; HT1080 IDH1KD tx: -21%; DT40 TDP1 no CPT: 4.1µM*; TDP1 cell CPT: 4.1µM*; IL1B secr inh: -5; ALOX12 inh: -27%

Results for Cc1c(C(C)C)c(=O)n(-c2ccc(S(=O)(=O)NCc3ccccc3)cc2)n1C ?
HT1080-NT tox: inconclusive; HT1080 IDH1KD tx: inconclusive; DT40 TDP1 no CPT: 8.2µM*; TDP1 cell CPT: inconclusive; IL1B secr inh: 0; ALOX12 inh: -17%

What do the screens show for `CC(=O)Nc1cccc(C(C)NC(=O)C=C2CCCC2)c1` (stereo unspecified)?
ALOX12 inh: 25%

What do the screens show for `CC[N+](C)(C)c1ccc(/C=C/c2ccncc2)cc1`?
DT40 TDP1 no CPT: 0.63µM*; TDP1 cell CPT: 0.71µM*

What do the screens show for `COC(=O)c1ccc(C(C(=O)NC2CCCCC2)N(Cc2ccc(F)cc2)C(=O)Cc2cccs2)cc1` (stereo unspecified)?
HT1080-NT tox: -4%; HT1080 IDH1KD tx: -29%; DT40 TDP1 no CPT: 12µM*; TDP1 cell CPT: 9.2µM*; IL1B secr inh: -8; ALOX12 inh: 11%

How did Cc1ccc(-n2c3nc(=O)[nH]c(=O)c-3cc3cc([N+](=O)[O-])ccc32)cc1C do in these assays?
HT1080-NT tox: -29%; HT1080 IDH1KD tx: inconclusive; DT40 TDP1 no CPT: 1.3µM*; TDP1 cell CPT: 0.58µM*; IL1B secr inh: 0; ALOX12 inh: inconclusive

Screens: PubChem, National Center for Advancing Translational Sciences (NCATS)
